“And” between values parts separate entries of the source, which are not always exact repeats. Equal entries are not always repeated. Results filed as inconclusive are left out. The source made the active and inactive calls. Calls come from the whole dose curve; as a rule, active = well fitted inhibition curve with a large enough effect; inconclusive = small, poorly fitted or top-dose-only effect; inactive = flat fitted curve, though single readings scatter. Where a SMILES comes first, the peptide text is derived from it.
Columns and labels:
Assay in all cases: Cytotoxic Profiling of Annotated Libraries Using Quantitative High-Throughput Screening (AID 1296008); note: nearly all actives have a fitted effect of over 60% in size
Settings in all cases: Five cell lines viability, CellTiter-Glo ATP luminescence, 48-72 h; max response: active compounds read low
CRL-7250 = system: CRL-7250
In short: (§1)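 Compounds were pin-transferred onto cells and incubated 48 or 72 hr at 37 degree Celsius, 95% humidity. CellTiter-Glo was added, plates sat 10 min at room temperature, then ATP-coupled luminescence was imaged as the viability read-out.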

HEK293 = system: HEK293
In short: as §1

HaCat = system: HaCat
In short: as §1
% is set by controls: 0 for no effect and ±100 for the full control effect; potency is the fitted concentration of half-maximal effect.

O=C(O)c1cc(O[C@@H]2O[C@H](CO[C@@H]3OC[C@@H](O)[C@H](O)[C@H]3O)[C@@H](O)[C@H](O)[C@H]2O)c2ccccc2c1O
inactive: max response (CRL-7250) 3.92% | outcome (HEK293) | outcome (HaCat)

C=C(C)[C@@H]1CC[C@](C)(O)[C@@H](OC(=O)c2ccccc2)C1
inactive: outcome (CRL-7250) | outcome (HEK293) | max response (HaCat) -0.346%

Cc1ncc([N+](=O)[O-])n1CC(O)CN1CCOCC1 (stereo not given)
inactive: outcome (CRL-7250) | outcome (HEK293) | outcome (HaCat)

CC(=O)OC[C@@]12[C@H](O)C[C@@H](C)[C@]3(C[C@@H](c4ccoc4)OC3=O)[C@H]1C[C@H](O)C[C@]21CO1
inactive: outcome (CRL-7250) | outcome (HEK293) | outcome (HaCat)

CC(=O)O[C@@H]1[C@H]2[C@@H](OC(=O)c3ccccc3)[C@@H](C)C[C@]2(O)[C@H](OC(C)=O)[C@@]2(C)[C@@H]3CC(C)(C)C(=O)[C@]3(OC(C)=O)C[C@@]12C
inactive: outcome (CRL-7250) | outcome (HEK293) | outcome (HaCat)

CCCOc1ccn2c(C(C)=O)cc(-c3ccccc3S(C)(=O)=O)c2c1
inactive: outcome (CRL-7250) | outcome (HEK293) | outcome (HaCat)

C=C(C)C(C)C1OC23CC4(CO2)C(CCC2C5(C)CCC(OC6OCC(O)C(OC7OC(CO)C(O)C(OC8OCC(O)C(O)C8O)C7O)C6OC6OC(CO)C(O)C6O)C(C)(C)C5CCC24C)C3C(C)(O)C1OC(C)=O (stereo not given)
inactive: max response (CRL-7250) -0.008% | outcome (HEK293) | outcome (HaCat)

CC(=O)c1cnc2ccc(-c3cc(Cl)c(O)c(Cl)c3)nc2c1NC1CCC(CN(C)C)CC1 (stereo not given)
active: Potency (CRL-7250) 166 nM and 1.19 µM | Potency (HEK293) 52.4 nM and 237 nM | Potency (HaCat) 33.1 nM

COC1=CC(=O)O[C@@H](/C=C/c2ccccc2)[C@@H]1O
inactive: outcome (CRL-7250) | outcome (HEK293) | max response (HaCat) 4.5%

CC(C)C1=CC2=CCC3[C@](C)(CCC[C@@]3(C)C(=O)O)C2CC1=O (stereo not given in full)
inactive: outcome (CRL-7250) | outcome (HEK293) | max response (HaCat) 1.19%

CCc1cc2c(=O)c(-c3nc4ccccc4s3)coc2c(CN2CCCCC2)c1O
inactive: max response (CRL-7250) 0.116% | outcome (HEK293) | outcome (HaCat)

C=C1CCC2[C@@](C)(C=O)CCC[C@]2(C)[C@H]1CC/C(C)=C/CO (stereo not given in full)
inactive: outcome (CRL-7250) | outcome (HEK293) | max response (HaCat) 3.6%

CC1CC(O)C2(C)C(C(=O)O)=CCCC2C1(C)CCc1ccoc1 (stereo not given)
inactive: max response (CRL-7250) 0.739% | outcome (HEK293) | outcome (HaCat)

CC(C)(OC1OC(CO)C(O)C(O)C1O)C1CCC(O)(CO)C2CC(O)C(C)(O)C2C1 (stereo not given)
inactive: max response (CRL-7250) -5.53% | outcome (HEK293) | max response (HaCat) 0.555%

COc1ccc(C(O[C@@H]2O[C@H](CO)[C@@H](O)[C@H](O)[C@H]2O)C(CO)Oc2ccc(/C=C/CO)cc2OC)cc1O (stereo not given in full)
inactive: outcome (CRL-7250) | outcome (HEK293) | outcome (HaCat)

COc1cc(-c2cccc(O)c2)cc2c1OCO2
inactive: max response (CRL-7250) -4.5% | outcome (HEK293) | max response (HaCat) 0.342%

COC(=O)C1=C[C@@H](O)[C@@H](O)[C@H](O[C@@H]2O[C@H](COC(=O)/C=C/c3ccccc3)[C@@H](O)[C@H](O)[C@H]2O)C1
inactive: outcome (CRL-7250) | outcome (HEK293) | outcome (HaCat)

OCC1=CC[C@@H]2C=CO[C@@H](O[C@@H]3O[C@H](CO)[C@@H](O)[C@H](O)[C@H]3O)[C@H]12
inactive: outcome (CRL-7250) | outcome (HEK293) | max response (HaCat) -13.7%

Nc1nc(CC(=O)Nc2ccc(CCNCC(O)c3ccccc3)cc2)cs1 (stereo not given)
inactive: max response (CRL-7250) 2.98% | outcome (HEK293) | max response (HaCat) -9.93%

O=C(O)c1ccc(CCCc2ccc(OCCc3ccc(F)cc3)cc2)o1
inactive: max response (CRL-7250) -2.7% | outcome (HEK293) | outcome (HaCat)

C=CCc1ccc(O[C@@H]2O[C@H](CO[C@@H]3O[C@@H](C)[C@H](O)[C@@H](O)[C@H]3O)[C@@H](O)[C@H](O)[C@H]2O)cc1
inactive: max response (CRL-7250) -0.302% | outcome (HEK293) | max response (HaCat) 4.55%

CC1(CO)CC[C@]2(C(=O)O[C@@H]3O[C@H](CO)[C@@H](O)[C@H](O)[C@H]3O)CC[C@]3(C)C(=CCC4[C@@]5(C)C[C@H](O)[C@H](O[C@@H]6OC[C@@H](O)[C@H](O)[C@H]6O)[C@@](C)(CO)C5CC[C@]43C)C2C1 (stereo not given in full)
inactive: outcome (CRL-7250) | outcome (HEK293) | max response (HaCat) -24.8%

C[C@@H]1CC[C@]2(C(=O)O)CC[C@]3(C)C(=CCC4[C@]5(C)C(CC[C@]43C)C(C)(C)[C@@H](O)[C@H](O)[C@@H]5O)C2[C@]1(C)O (stereo not given in full)
inactive: max response (CRL-7250) -2.7% | outcome (HEK293) | outcome (HaCat)

COC(=O)[C@]12C(=O)C(C)=C(O)[C@@]1(C)C(C)=CC1[C@@]34CC[C@@H](OC(C)=O)C(C)(C)C3[C@H](C[C@]12C)OC4=O (stereo not given in full)
inactive: max response (CRL-7250) 4.87% | outcome (HEK293) | max response (HaCat) -9.29%

CC1OC(OC2C(CO)OC(OCC3OC(OC(=O)C45CCC(C)(C)CC4C4=CCC6C7(C)CCC(OC8OC(C(=O)O)C(O)C(OC9OC(CO)C(O)C(O)C9O)C8O)C(C)(C)C7CCC6(C)C4(C)CC5)C(O)C(O)C3O)C(O)C2O)C(O)C(O)C1O (stereo not given)
inactive: outcome (CRL-7250) | outcome (HEK293) | max response (HaCat) -1.82%

COc1cc(/C=C/CO)ccc1O[C@@H]1O[C@H](CO)[C@@H](O)[C@H](O)[C@H]1O
inactive: max response (CRL-7250) -3.79% | outcome (HEK293) | outcome (HaCat)

C[C@H]1[C@H](C)CC[C@]2(C(=O)O)CC[C@]3(C(=O)O)C(=CCC4[C@@]5(C)CC[C@H](O[C@@H]6O[C@H](C)[C@@H](O)[C@H](O)[C@H]6O)C(C)(C)C5CC[C@]43C)[C@H]12 (stereo not given in full)
inactive: max response (CRL-7250) -5.62% | outcome (HEK293) | max response (HaCat) 2.99%

NC(=O)c1ccc(OCC2NC(=O)C3CCCN3C2=O)cc1 (stereo not given)
inactive: max response (CRL-7250) -2.01% | outcome (HEK293) | max response (HaCat) -3.74%

CC(C)CC1(C(=O)OCc2ccc(O[C@@H]3O[C@H](CO)[C@@H](O)[C@H](O)[C@H]3O)cc2)CC(=O)OC(C(=O)O)CC(=O)OCC2OC(O1)C(OC(=O)/C=C/c1ccc(O)cc1)C(O)C2O (stereo not given in full)
inactive: max response (CRL-7250) 2.72% | outcome (HEK293) | max response (HaCat) -1.08%

CC1CCC2C(C)(C)CC(C)(CO)C2(O)C1C(=O)O (stereo not given)
inactive: max response (CRL-7250) 0.69% | outcome (HEK293) | outcome (HaCat)

CC1(C)CCCC2(C)C(CO)C3CCC2C31 (stereo not given)
inactive: max response (CRL-7250) -0.786% | outcome (HEK293) | max response (HaCat) 0.929%

CC1NC(=O)CNC(=O)C(C(C)C)NC(=O)C2CCCN2C(=O)C(C(C)C)NC(=O)C(Cc2c[nH]c3ccccc23)NC1=O (stereo not given) (cyclo(GAWVPV); configuration not given here)
inactive: outcome (CRL-7250) | outcome (HEK293) | outcome (HaCat)

CC1=C2[C@@H]([C@H](C)CC[C@H]2/C=C(\C)C(=O)O)[C@H](O)C1
inactive: max response (CRL-7250) 0.252% | outcome (HEK293) | outcome (HaCat)

CC(C)(O)c1ccc2c(c1)C(O)CC1C(C)(C(=O)O)CCCC21C (stereo not given)
inactive: max response (CRL-7250) -4.52% | outcome (HEK293) | outcome (HaCat)

C[C@@H]1CC[C@]2(C(=O)O)CC[C@]3(C(=O)O)C(=CCC4[C@@]5(C)CC[C@H](O[C@@H]6O[C@@H](C)[C@H](O[C@@H]7O[C@H](CO)[C@@H](O)[C@H](O)[C@H]7O)[C@@H](O)[C@H]6O)C(C)(C)C5CC[C@]43C)C2[C@H]1C (stereo not given in full)
inactive: max response (CRL-7250) 0.369% | outcome (HEK293) | max response (HaCat) -0.856%

CC(O)C(O)/C=C/C=C/C(=O)O[C@@H]1C=C2COC(=O)[C@]2(O)[C@@]2(C)CCCC(C)(C)C12 (stereo not given in full)
inactive: max response (CRL-7250) 3.05% | outcome (HEK293) | outcome (HaCat)

CCC(C)/C=C(C)/C=C/C1=CC2=C(Cl)C(=O)C(C)(OC(C)=O)C(=O)C2=CN1CCCC(=O)O (stereo not given)
inactive: outcome (CRL-7250) | outcome (HEK293) | max response (HaCat) -6.78%

CC(C)[C@H]1CCC(CO)=C[C@@H]1/C=C(\CO)C(=O)O
inactive: max response (CRL-7250) -1.21% | outcome (HEK293) | outcome (HaCat)

CC1CCC23COC(=O)C2=CC(O)CC3C1(C)CCC1=CC(=O)OC1O (stereo not given)
inactive: outcome (CRL-7250) | outcome (HEK293) | max response (HaCat) -0.369%

CCC[C@@H]1C[C@@H](C(=O)N[C@@H]([C@H]2O[C@H](SC)[C@H](OP(=O)(O)O)[C@@H](O)[C@H]2O)[C@H](C)Cl)N(C)C1
inactive: max response (CRL-7250) -7.94% | max response (HEK293) -4.58% | max response (HaCat) 4.98%

C=C1CCC2C(C)(C)CC(=O)CC2(C)C1CCC(C)CCOC(C)=O (stereo not given)
inactive: outcome (CRL-7250) | outcome (HEK293) | outcome (HaCat)

C[C@@H]1CC[C@]2(C)C(C[C@@H](O)[C@H](O)[C@]23CO3)[C@@]1(C)CCc1ccoc1 (stereo not given in full)
inactive: outcome (CRL-7250) | outcome (HEK293) | outcome (HaCat)

CC(=O)N[C@H]1[C@H](O[C@H]2CC[C@@]3(C)C(CC[C@]4(C)C3CC=C3C5CC(C)(C)CC[C@]5(C(=O)O)[C@H](O[C@@H]5O[C@H](CO)[C@@H](O)[C@H](O)[C@H]5O)C[C@]34C)C2(C)C)O[C@H](CO[C@@H]2OC[C@H](O)[C@H](O)[C@H]2O[C@@H]2OC[C@@H](O)[C@H](O)[C@H]2O)[C@@H](O)[C@@H]1O (stereo not given in full)
inactive: outcome (CRL-7250) | outcome (HEK293) | max response (HaCat) -15.2%

C=C1[C@@H]2[C@H]3OC(=O)C(=C)[C@@H]3CC[C@@](C)(O)[C@@H]2C[C@@H]1O[C@@H]1O[C@H](CO)[C@@H](O)[C@H](O)[C@H]1O
inactive: max response (CRL-7250) -4.93% | outcome (HEK293) | max response (HaCat) -10.8%

Cc1nnc(C(C)C)n1C1CC2CCC(C1)N2CC[C@H](NC(=O)C1CCC(F)(F)CC1)c1ccccc1 (stereo not given in full)
inactive: outcome (CRL-7250) | outcome (HEK293) | outcome (HaCat)

CCOc1nc2cccc(C(=O)OCc3oc(=O)oc3C)c2n1Cc1ccc(-c2ccccc2-c2noc(O)n2)cc1
inactive: outcome (CRL-7250) | outcome (HEK293) | outcome (HaCat)

CC(/C=C/C1(O)C(C)(C)CC(O)CC1(C)O)OC1OC(CO)C(O)C(O)C1O (stereo not given)
inactive: outcome (CRL-7250) | outcome (HEK293) | max response (HaCat) -8.69%

CC1=CC(=O)CC(C)(C)C1(O)CCC(C)O (stereo not given)
inactive: outcome (CRL-7250) | outcome (HEK293) | outcome (HaCat)

NC(=O)c1cccc(-c2cc(O)cc(OC(=O)NC3CCCCC3)c2)c1
inactive: outcome (CRL-7250) | outcome (HEK293) | outcome (HaCat)

C/C=C(\C)C(=O)O[C@@H](C)[C@H]1CC[C@]2(O)C3CCC4C[C@@H](OC5CC(OC)C(OC6CC(OC)C(OC7CC(OC)C(OC8OC(C)C(OC9OC(CO)C(O)C(O)C9O)C(OC)C8O)C(C)O7)C(C)O6)C(C)O5)CC[C@]4(C)C3[C@H](O)[C@@H](O)[C@]12C (stereo not given in full)
inactive: max response (CRL-7250) -8.84% | outcome (HEK293) | outcome (HaCat)

From PubChem BioAssay (NCATS)
